PubChem BioAssay (EPA / NIEHS)
Activity calls are given as the source filed them. How the source made its calls: active means hit-call score of the fitted dose curve at least 0.9, where 1 is the maximum; inactive means score below 0.9.

assay: APR_HepG2_MitoMass_72hr: Apredica 72-hour HepG2 Assay for Mitochondrial Mass (AID 2282924); details: high-content imaging, actives raise or lower the signal;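 further: MitoTracker Red CMXRos stain intensity per cell imaged as mitochondrial mass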
Experimental: APR_HepG2_72hr is a cell-based, multiplexed-readout assay that uses HepG2, a human liver cell line, with measurements taken at 72 hours after chemical dosing in a 384-well plate.APR_HepG2_MitoMass_72hr is one of 10 assay component(s) measured or calculated from the APR_HepG2_72hr assay. It is designed to make measurements of cell phenotype, a form of morphology reporter, as detected with fluorescence intensity signals by HCS Fluorescent Imaging technology.Data from the assay component APR_HepG2_MitoMass_72hr was analyzed into 1 assay endpoint. This assay endpoint, APR_HepG2_MitoMass_72hr, was analyzed with bidirectional fitting relative to DMSO as the negative control and baseline of activity. Using a type of morphology reporter, gain or loss-of-signal activity can be used to understand changes in the signaling. Furthermore, this assay endpoint can be referred to as a primary readout, because this assay has produced multiple assay endpoints where this one serves a signaling function. To generalize the intended target to other relatable targets, this assay endpoint is annotated to the cell morphology intended target family, where the subfamily is organelle conformation.
Cells were treated with dimethyl sulfoxide (DMSO) as a solvent control at a final concentration of 0.5% v/v or with compounds in DMSO with a resulting final DMSO concentration of 0.5% v/v. Compound treatment was done at concentrations of 0.39, 0.78, 1.56, 3.12, 6.24, 12.5, 25, 50, 100, and 200 uM in duplicate on each plate. Cells were treated with compounds for 1, 24, or 72 hr. Carbonyl […] m-chloro-phenylhydrazone (CCCP) and taxol were used as positive controls for mitochondrial function and cytoskeletal stability, respectively; DMSO served as the negative control for this experiment. Cells were fixed by the direct addition of 50 uL formaldehyde in Hank's Balanced Salt Solution (HBSS) to a final concentration of 3.7%. After incubation in the fixation medium for 30 min at room temperature (293-298 K), cells were rinsed twice with HBSS and treated with cell permeabilization buffer (16 uL of 0.5% Triton X-100) for 10 min at room temperature (293-298 K) before labeling. For mitochondrial membrane potential and mitochondrial measurements, pre-fixed cells were incubated with 50 uL of MitoTracker Red CMXRos (Invitrogen) at a concentration of 250 nM for 30 min before fixation. In the remaining cases, post-fixed cells were labeled by incubation with a multiplexed mixture of primary antibodies in HBSS for 60 min at room temperature (293-298 K) to detect immunoreactivity of c-Jun (1:500), phospho-histone H3 (1:100), phospho-histone H2A.x (1:200), p53 (1:400), alpha-tubulin (1:200) and Hoechst 33342 (2 ug/mL). Cells were labeled for multiplexed imaging on two separate plates: a) Hoechst 33342, MitoTracker Red, phospho-histone H3, and alpha-tubulin, and b) Hoechst 33342, phospho-histone H2A.x, and c-Jun. A final rinse with HBSS (50 uL) was performed before analysis. The primary and secondary antibodies for the proteins were phospho-histone H3 (rabbit anti-phospho-histone H3 and FITC-donkey anti-rabbit IgG), phospho-histone H2A.x (mouse anti-phospho-histone H2A.x and FITC-donkey anti-mouse IgG), c-Jun (rabbit anti-phospho-c-Jun and Cy3-donkey anti-rabbit IgG), p53 (sheep anti-p53 and Cy5-donkey anti-sheep IgG), alpha-tubulin (mouse anti-alpha-tubulin and Cy5-donkey anti-mouse IgG). These antibodies are available as the CellCiphr HepG2 assay kit (Millipore).Digital images of each well were captured using a Cellomics ArrayScan VTI (Thermo Scientific Cellomics) (0.8 NA objective, 0.63x optical coupler, and XF-93 filter set) at 20x magnification. The images were acquired using the autofocus feature of the ArrayScan instrument, which entails the following steps. First, the camera focuses on channel 1 (Hoechst 33342), where nuclei are identified. Second, a Z offset of 1 um is used for capturing mitochondria (MitoTracker Red). […]

Compound	outcome	AC50
Cc1oc(-c2ccccc2)nc1CCOc1cccc2c1ccn2CCC(=O)O	inactive	–
Cc1cccc([N+](=O)[O-])c1C	inactive	–
Cc1ccc(C)c(O)c1C	–	9.74 µM (active)
CC(=O)Oc1ccccc1C(=O)O	inactive	–
CC(=O)OC/C=C(\C)CCC=C(C)C	inactive	–
C1CCC(SSC2CCCCC2)CC1	inactive	–
COCCOC[C@H](CC1(C(=O)NC2CCC(C(=O)O)CC2)CCCC1)C(=O)Oc1ccc2c(c1)CCC2 (stereo not given in full)	inactive	–
CCCCCCOCCO	inactive	–
CN[C@H]1CC[C@@H](c2ccc(Cl)c(Cl)c2)c2ccc(S(N)(=O)=O)cc21	inactive	–
CC1(C)CC(N=C=O)CC(C)(CN=C=O)C1 (stereo not given)	inactive	–
CNC(=O)[C@H]1O[C@@H](n2cnc3c(NCc4cc(Cl)ccc4OCc4cc(C)no4)ncnc32)[C@H](O)[C@@H]1N	inactive	–
NC(=O)Cn1c(=O)cc(CCN2CCN(c3nccc4sccc34)CC2)c2ccc(F)cc21	inactive	–
C[Si]1(C)O[Si](C)(C)O[Si](C)(C)O[Si](C)(C)O1	inactive	–
CN1CCN(Cc2cc(-c3ccc4[nH]c(=O)oc4c3)co2)[C@@H](c2ccc(F)cc2)C1	–	64.6 µM (active)
O=C(O)Cc1ccccc1Nc1c(Cl)cccc1Cl	inactive	–
CCCCCCC(=O)OCC	inactive	–
Clc1cc(Cl)c(Cl)cc1Cl	inactive	–
c1cc(-c2ccncc2)ccn1	inactive	–
CC(=O)C(C)=CC1C(C)=CCCC1(C)C (stereo not given)	inactive	–
CC(CO)OC(C)CO (stereo not given) (tested in a mixture with another compound)	inactive	–

Compound	outcome	AC50
CNCc1cc(F)ccc1Oc1ccc(Cl)c(Cl)c1	–	178 µM (active)
Cc1ccc(C(C)C)c(O)c1	inactive	–
COc1cccc2c1C(=O)c1c(O)c3c(c(O)c1C2=O)C[C@@](O)(C(=O)CO)C[C@@H]3O[C@H]1C[C@H](N)[C@H](O)[C@H](C)O1	–	36.6 µM (active)
Cc1cc(NC(=O)C(=O)O)cc(C)c1Oc1ccc(O)c2c1CCC2	inactive	–
COc1cc(/C=C/C(=O)CC(=O)/C=C/c2ccc(O)c(OC)c2)ccc1O	–	22.2 µM (active)
Nc1nc(N)c2nc(CNc3ccc(C(=O)N[C@@H](CCC(=O)O)C(=O)O)cc3)cnc2n1	inactive	–
CCCCc1ccc2c(n1)[C@@H](c1ccc(OC)cc1C[C@H](C)C(=O)O)[C@H](C(=O)O)[C@H]2c1ccc2c(c1)OCO2	inactive	–
Nc1ccc(S(=O)(=O)c2ccc(N)cc2)cc1	inactive	–
CCCc1cc(=O)[nH]c(=S)[nH]1	inactive	–
Cc1nc(-c2ccc3c(c2)CCN(CCC2CCC(NC(=O)/C=C/c4ccc(F)cc4)CC2)CC3)no1 (stereo not given)	inactive	–
Cc1cccc(C)c1O	inactive	–
CCCCCCCCCCCCCO	inactive	–
O=C(N[C@@H](Cc1ccccc1)[C@@H](O)C(=O)N1C[C@@H](O)[C@@H](O)C1)c1cc2cc(Cl)ccc2[nH]1	inactive	–
O=C(OCCCCCOC(=O)c1ccccc1)c1ccccc1	inactive	–
NS(=O)(=O)c1cc2c(cc1Cl)NCNS2(=O)=O	inactive	–
C=CCOC(=O)c1ccccc1C(=O)OCC=C	inactive	–
CC=Cc1ccc(O)c(OC)c1	inactive	–
COc1cc(S(=O)(=O)O)c(C)cc1N=Nc1c(O)ccc2cc(S(=O)(=O)O)ccc12	inactive	–
CC(C)c1ccc(C(=O)N=C(N)N)cc1S(C)(=O)=O	inactive	–
O=[N+]([O-])C(CO)(CO)CO	inactive	–
